In assay [1] the target is Glutathione peroxidase 1 (Homo sapiens) (UniProt P07203). The assay is described as follows: Primary qHTS Assay for Inhibitors of Recombinant Selenoprotein Glutathione Peroxidase 1 (GPX1) (AID 1845191). Also: nearly all actives have a fitted effect of over 65% in size. A digest of the protocol: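 Recombinant GPX1 (10 nM final) was preincubated with compound for 30 min at room temperature, then reacted with 1 mM GSH, 0.5 mM CHP, 0.5 mM NADPH and 100 nM glutathione reductase; NADPH fluorescence (340/450 nm) was read at 0 and 15 min.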
Chain of Glutathione peroxidase 1 (Homo sapiens) (P07203 whole entry, looked up): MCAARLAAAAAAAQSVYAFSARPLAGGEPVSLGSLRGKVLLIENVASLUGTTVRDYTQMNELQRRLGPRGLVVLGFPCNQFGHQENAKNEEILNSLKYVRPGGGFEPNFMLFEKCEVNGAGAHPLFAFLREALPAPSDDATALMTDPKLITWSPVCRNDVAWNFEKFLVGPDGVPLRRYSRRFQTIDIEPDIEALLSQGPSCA
(qHTS replaces the single test concentration by a dilution series.)

Assay [2] has as its target Phospholipid hydroperoxide glutathione peroxidase GPX4 (Homo sapiens) (UniProt P36969). The assay is described as follows: Primary qHTS Assay for Inhibitors of Recombinant Selenoprotein Glutathione Peroxidase 4 (GPX4) (AID 1845192). Also: series mostly up to about 50 µM; nearly all actives have a fitted effect of over 65% in size. The procedure, abridged: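 GR-coupled readout: 100 nM GR, 1 mM GSH, 0.5 mM NADPH; NADPH fluorescence (ex 340/em 450 nm) read at t=0 and after 15 min RT. GPX4 200 nM, preincubated 30 min with compound; substrate 0.5 mM CHP.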

The target of assay [3] is Luciferin 4-monooxygenase (Photinus pyralis) (UniProt P08659). The assay is described as follows: Primary firefly luciferase (FLuc) qHTS assay for identification of artifact compounds. (AID 1845220). Also: nearly all actives have a fitted effect of over 60% in size. The procedure, abridged: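 In this counter-screen for luciferase artifacts, test compounds met substrate (10 uM each luciferin and ATP) before 10 nM enzyme started the reaction. Light output was measured 5 min later.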

The nature of assay [4]: Primary fluorescence-based thiol-reactive (MSTI) qHTS assay for identification of artifact compounds. (AID 1845221). Also: nearly all actives have a fitted effect of over 65% in size. Also: potency is read from the fitted curve at half-maximal effect. A digest of the protocol: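 Probe: MSTI 4 uM, PBS pH 7.4, 2% DMSO. Incubation 1 h, RT, light-protected. Readout fluorescence 525/598 nm.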
Assay [5] relates to Nanoluciferase (engineered Oplophorus gracilirostris luciferase). The assay is described as follows: Primary Nanoluciferase (NLuc) qHTS assay for identification of artifact compounds. (AID 1845222).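 Also: NLuc secreted into diluted conditioned medium of S16 cells; series mostly up to about 54 µM.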 The procedure, abridged: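 Using secreted nanoluciferase in S16 culture medium (0.22 um filtered, 1:55 dilution), compounds were preincubated 15 min at RT. Signal was generated with Nano-Glo reagent (1:100) over 5 min.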

Values without a mark were called inactive. Records with an inconclusive call do not appear. Activity calls are given as the source filed them. Calls follow the shape of the dose curve; as a rule, active = well fitted curve in the direction sought with a large enough effect; inconclusive = small, poorly fitted or top-dose-only effect, or another doubt; inactive = no such curve, though single readings can be large; an effect the other way counts as inactive or inconclusive. Where a SMILES comes first, the peptide text is derived from it. The star is where a group is joined. βNA = c1ccc2cc(N*)ccc2c1; Cbz = O=C(OCc1ccccc1)*

Chain of Phospholipid hydroperoxide glutathione peroxidase GPX4 (Homo sapiens) (P36969 whole entry, looked up): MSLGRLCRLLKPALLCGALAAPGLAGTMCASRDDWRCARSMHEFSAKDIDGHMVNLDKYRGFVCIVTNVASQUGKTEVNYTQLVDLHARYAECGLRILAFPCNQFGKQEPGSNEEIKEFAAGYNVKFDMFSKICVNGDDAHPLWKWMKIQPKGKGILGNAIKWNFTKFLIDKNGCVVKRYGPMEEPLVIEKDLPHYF

On to `COc1cccc(Cn2ncc3c4sc(S(C)=O)cc4n(C)c3c2=O)c1` (stereo not given), for which the Potency result in assay [1], in assay [2], in assay [3], in assay [4] and in assay [5] was “inactive” in each case.

As for `Cc1nc2ccccc2c(-c2ccc3c4c(ccnc24)CCO3)c1[C@H](OC(C)(C)C)C(=O)O`, the Potency entry in assay [1], in assay [2], in assay [3], in assay [4] and in assay [5] was “inactive” each time.

With `COc1cccc(OC)c1-c1nc(C(=O)N[C@@H](CC(C)C)C(=O)O)cn1-c1ccnc2cc(Cl)ccc12`, the Potency result in assay [1], in assay [2], in assay [3], in assay [4] and in assay [5] was “inactive” throughout.

Consider `CC/C=C\C(O)C(O)C1=C(C)C(=O)C2(O1)C(=O)NC(OC)(C(=O)c1ccccc1)C2O` (stereo not given), for which the Potency result in assay [1], in assay [2], in assay [3] and in assay [5] was “inactive” each time. The Potency in assay [4] was 4.62 µM (active).

As to `CC(O)C1CCC2C3CCC4CC(OC5OC(C(=O)O)C(O)C(O)C5O)CCC4(C)C3CCC12C` (stereo not given), the Potency entry in assay [1], in assay [2], in assay [3], in assay [4] and in assay [5] was “inactive” in each case.

Turning to `C[C@@H]1O[C@@H](O[C@H]2[C@H](Oc3cc(O)c(C(=O)CCc4ccc(O)cc4)c(O)c3)O[C@H](CO)[C@@H](O)[C@@H]2O)[C@H](O)[C@H](O)[C@H]1O`, the Potency result in assay [1], in assay [2], in assay [3], in assay [4] and in assay [5] was “inactive” in each case.

On to H-DPPDPDRFYGMM-NH2, for which the Potency result in assay [1], in assay [2], in assay [3], in assay [4] and in assay [5] was “inactive” in each case.

For `O=C(NCC(=O)N1CCCC1)Nc1ccc2ccccc2c1`, the Potency entry in assay [1], in assay [2], in assay [3], in assay [4] and in assay [5] was “inactive” each time.

`OCC(O)C(c1c[nH]c2ccccc12)c1c[nH]c2ccccc12` (stereo not given): the Potency entry in assay [1], in assay [2], in assay [3] and in assay [5] was “inactive” throughout. Besides, in assay [4], the Potency was 6.7 µM (active).

With `Cc1ncc(NC(=O)c2ccc(CN3CCN(C)CC3)c(C(F)(F)F)c2)cc1Nc1nccc(-c2cccnc2)n1`, the Potency entry in assay [1], in assay [2], in assay [3], in assay [4] and in assay [5] was “inactive” each time.

On to `CC(=O)OC1CCC2(C)C(CCC3(C)C2CC=C2C4CC(C)(C)CCC4(C)CCC23C)C1(C)C(=O)O` (stereo not given), for which the Potency entry in assay [1], in assay [2], in assay [3], in assay [4] and in assay [5] was “inactive” each time.

Take `C=C1CCC2C(C)(C)CC(O)CC2(C)C1CCC(C)CC(=O)O` (stereo not given): the Potency entry in assay [1], in assay [2], in assay [3] and in assay [5] was “inactive” each time. Besides, in assay [4], the Potency was 18.5 µM (active).

With `CC(C)CC(NC(=O)OCc1ccccc1)C(=O)NC(CC(C)C)C(=O)NC(CCC(=O)O)C(=O)Nc1ccc2ccccc2c1` (stereo not drawn) (Cbz-Leu-Leu-Glu-βNA; configuration not given here), the Potency result in assay [1], in assay [2], in assay [3], in assay [4] and in assay [5] was “inactive” in each case.

With `CC1=C(C)C(=O)OC(C(C)C2C(O)CC3C4C5OC5C5(O)CC(OC6OC(CO)C(OC7OC(C)C(O)C(O)C7O)C(O)C6O)CC(O)C5(C)C4CCC32C)C1` (stereo not given), the Potency entry in assay [1], in assay [2], in assay [3], in assay [4] and in assay [5] was “inactive” each time.

On to `C/C(=C\CCC(C)CCO)C(=O)OC[C@H]1O[C@@H](O[C@@H]2OC=C(C(=O)O)[C@H]3CC[C@](C)(O)[C@@H]23)C(O)[C@@H](O)C1O` (stereo not given in full), for which the Potency result in assay [1], in assay [2], in assay [3] and in assay [5] was “inactive” each time. Besides, the Potency in assay [4] is 2.32 µM (active).

Consider `C=C1C(=O)OC[C@H]2C(C(=O)O)=CC3CC(C)(C)C[C@@]132` (stereo not given in full), for which the Potency entry in assay [1], in assay [2], in assay [3] and in assay [5] was “inactive” in each case. Also, the Potency in assay [4] was 21.2 µM (active).

As for `CC(C)[C@@H](C(=O)O)N1Cc2c(cc(O)c3c2O[C@]2(C3)[C@H](C)CCC3C(C)(C)[C@H](O)[C@H](O)C[C@@]32C)C1=O` (stereo not given in full), the Potency entry in assay [1], in assay [2], in assay [3], in assay [4] and in assay [5] was “inactive” throughout.

`CC(C/C=C/C(C)(C)O)C1CCC(C)(O)C(O)C1` (stereo not given): the Potency result in assay [1], in assay [2], in assay [3], in assay [4] and in assay [5] was “inactive” in each case.

Regarding `C=C1CCC2C(C)(C)CC(O)CC2(C)C1CCC(C)CCOC(=O)CCC(=O)O` (stereo not given), the Potency result in assay [1], in assay [2], in assay [3], in assay [4] and in assay [5] was “inactive” in each case.

For `COc1cccc(CNc2ccc(S(=O)(=O)Nc3nc4ccccc4s3)cc2)c1O`, the Potency entry in assay [1], in assay [2], in assay [3], in assay [4] and in assay [5] was “inactive” in each case.

On to `C/C=C(\C)C(=O)OC[C@H]1O[C@H](O[C@H]2O[C@H](CO)[C@@H](O)[C@H](O)[C@H]2O[C@@H]2O[C@H](CO)[C@@H](O)[C@H](O)[C@H]2O)[C@H](O[C@@H]2O[C@H](CO)[C@@H](O)[C@H](O)[C@H]2O)[C@@H](O)[C@@H]1O`, for which the Potency result in assay [1], in assay [2], in assay [3], in assay [4] and in assay [5] was “inactive” in each case.

For the molecule `CC1=CCC[C@@H]2[C@@](C)(CCc3ccoc3)[C@H](C(=O)O)CC[C@@]12C`, the Potency result in assay [1], in assay [2], in assay [3], in assay [4] and in assay [5] was “inactive” throughout.

In the case of `C/C=C1\[C@H](O[C@@H]2O[C@H](CO)[C@@H](O)[C@H](O)[C@H]2O)OC=C(C(=O)OCCc2ccc(O)cc2)[C@H]1CC(=O)OCCc1ccc(O)cc1`, the Potency result in assay [1], in assay [2], in assay [3], in assay [4] and in assay [5] was “inactive” throughout.

Values taken from PubChem BioAssay (NCATS).
